Experimental data from PubChem BioAssay.
Calls of active or inactive are those of the source.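 The calls were made as follows, unless noted: active = fluorescence slope higher than the sample average by over 3 SD (cut at about -0.22 in these data, passing the limit was not always enough); inactive = the rest.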

Each compound was assayed against Voltage-gated potassium channel subunit beta-2 (Rattus norvegicus) (UniProt P62483) (assay: inhibitors of rat Kvbeta2 reductase activity – biochemical, NADPH fluorescence, primary screen (AID 622;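 also: slope of raw intensity against log time taken from 70 to 1610 s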)). Conditions: recombinant KvBeta, 4-cyanobenzaldehyde reduction, at 10 µM, active compounds read high.
Chain of Voltage-gated potassium channel subunit beta-2 (Rattus norvegicus) (P62483 whole entry, looked up): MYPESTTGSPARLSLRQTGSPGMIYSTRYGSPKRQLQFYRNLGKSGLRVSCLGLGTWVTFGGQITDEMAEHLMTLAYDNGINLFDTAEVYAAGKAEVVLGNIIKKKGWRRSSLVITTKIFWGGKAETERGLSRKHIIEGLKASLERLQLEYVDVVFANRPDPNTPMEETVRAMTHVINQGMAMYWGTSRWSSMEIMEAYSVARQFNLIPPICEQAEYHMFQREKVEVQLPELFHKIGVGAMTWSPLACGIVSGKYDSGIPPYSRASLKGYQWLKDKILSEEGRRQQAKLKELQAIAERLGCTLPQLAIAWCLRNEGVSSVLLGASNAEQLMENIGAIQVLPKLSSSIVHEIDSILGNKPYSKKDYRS

Fluorescence slope, inactive:
Cc1nc(SCC(=O)c2ccccc2)c(C#N)c(-c2ccco2)c1C(=O)NCc1ccco1 -0.39, CC(=O)C(=[N+]=[N-])C(=O)NCc1ccccc1 -0.518, CNC(=O)c1ncnnc1N(C)C(=O)NCc1ccccc1 -0.531, CCCCNC(=O)c1c(N)n(/N=C/c2cccnc2)c2nc3ccccc3nc12 -0.456, Cc1ccnc(N2CCN(c3c4c(c(C#N)c5nc6ccccc6n35)CCC4)CC2)c1 -0.401, CC(C)Cc1[nH]c(=O)c(C#N)c2c1CCCC2 -0.318, CCOC(=O)c1c(C)n(C)c2ccc(OC)c(NC(=O)CN3CCCCC3)c12 -0.46, CSc1nc(N)nc(SCC(=O)OC(C)C)c1C#N -0.371, CC(=O)N/C(=N/c1nc(C)cc(C)n1)Nc1ccc(NC(C)=O)cc1 -0.509, Cc1ccccc1OCC(O)Cn1c(N2CCN(c3ccccc3)CC2)nc2c1c(=O)[nH]c(=O)n2C (stereo not given) -0.537, CCCOc1ccc(Cc2nn[nH]n2)cc1 -0.396, CC1CN(C2CCN(C(=O)c3ccccc3Cl)CC2)CC(C)O1 (stereo not given) -0.348, CCOc1nnnc2c1sc1nc(N3CCOCC3)c3c(c12)CC(C)(C)OC3 -0.35, CCN(CC)CCNc1nc2c(c(=O)[nH]c(=O)n2C)n1CCOc1ccccc1 -0.534, NC(=O)CSc1c[nH]c2ccccc12 -0.497, C=CCn1c(-c2ccccc2)n[nH]c1=S -0.512, CN1C(=O)N(c2ccccc2)C(Nc2nncs2)C1(C)C (stereo not given) -0.341, COc1ccc(/C=N/n2cncn2)cc1CSc1ccccn1 -0.32, COc1cc([C@@H]2[C@H]3CNCC=C3C(C#N)=C(N)C2(C#N)C#N)ccc1OC(C)C -0.251, Nc1nnc(Cc2ccc(Cl)c(Cl)c2)s1 -0.369, CCCOc1ccc(/C(O)=C2/C(=O)C(=O)N(CCN3CCOCC3)C2c2ccccc2)cc1 (stereo not given) -0.426, CC(C)C1Cc2c(C#N)c(N)n(C)c(=S)c2CO1 (stereo not given) -0.509, CNC(=O)C1CC(=O)N(Cc2ccccc2)C(=Nc2ccc(OC)cc2)S1 (stereo not given) -0.496, CCCOc1ccc(C2NC(=O)NC2=O)cc1 (stereo not given) -0.511, COC(=O)c1[nH]c2cc(OC)ccc2c1NC(=O)CCN1CCCC(C)(C)C1 -0.44, Cc1cc(OCCN2CCOCC2)nc2ccccc12 -0.431, CC(C)Nc1nc(NC(C)C)nc(N(C)n2cnnc2)n1 -0.482, COc1ccc(OC)c(C(O)c2coc3ccc(O)c(CN4CCOCC4)c23)c1 (stereo not given) -0.45, Cc1c([C@H]2[C@@H](CC#N)C2(C)C)c2ccccc2n1C -0.536, CC1=C(C(=O)Nc2ccccc2)C(c2ccncc2)C(C#N)=C(SCC(=O)NC(C)C)N1 (stereo not given) -0.309, CCCCCc1ccc(-c2ccc(=O)[nH]n2)cc1 -0.516, O=C(C1=C(O)C(=O)N(CCN2CCOCC2)C1c1cccnc1)c1cc2ccccc2o1 (stereo not given) -0.41, CCCCNC(=O)c1cc2n(n1)C(C(F)(F)F)CC(c1ccccc1)N2 (stereo not given) -0.529, CCCC1C2C(=O)N(c3ccccc3OC)C(=O)C2ON1c1ccccc1 (stereo not given) -0.536, CCOC(=O)C1=C(C)NC(=O)NC1c1ccc2c(c1)OCO2 (stereo not given) -0.387, O=C(c1cccc(Cl)c1)N1CCN(C(=O)c2ccccc2F)CC1 -0.466, Cc1noc(NS(=O)(=O)c2ccc(NC(=O)COc3ccccc3)cc2)c1C -0.376, Cc1nc(NCCN)c(C#N)c2c1COC(C)(C)C2 -0.506, Cn1c(=NCC(O)COc2ccccc2)sc2ccccc21 (stereo not given) -0.367, COc1ccc(-c2nn3c(C4CCCCC4)nnc3s2)cc1OC -0.442

What follows are compounds tested against Voltage-gated potassium channel subunit beta-2 (Rattus norvegicus) (UniProt P62483) (assay: enhancers of rat Kvbeta2 NADPH turnover – biochemical, NADPH fluorescence, primary screen (AID 623;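 active = NADPH fluorescence slope more negative than the mean of all samples by about 3 SD, 99.7% confidence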;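 also: fluorescence intensity change per second fitted from 20 to 320 s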)). Conditions: Recombinant KvBeta, NADPH fluorescence decrease slope, 10 min; at 10 µM; active compounds read low.

NADPH fluorescence slope, inactive:
Cc1nc(SCC(=O)c2ccccc2)c(C#N)c(-c2ccco2)c1C(=O)NCc1ccco1 -0.000131, CC(=O)C(=[N+]=[N-])C(=O)NCc1ccccc1 -4e-05, CNC(=O)c1ncnnc1N(C)C(=O)NCc1ccccc1 -2.3e-05, CCCCNC(=O)c1c(N)n(/N=C/c2cccnc2)c2nc3ccccc3nc12 5.4e-07, Cc1ccnc(N2CCN(c3c4c(c(C#N)c5nc6ccccc6n35)CCC4)CC2)c1 -2e-05, CC(C)Cc1[nH]c(=O)c(C#N)c2c1CCCC2 -9.4e-06, CCOC(=O)c1c(C)n(C)c2ccc(OC)c(NC(=O)CN3CCCCC3)c12 -0.000136, CSc1nc(N)nc(SCC(=O)OC(C)C)c1C#N 5e-05, CC(=O)N/C(=N/c1nc(C)cc(C)n1)Nc1ccc(NC(C)=O)cc1 -6.6e-05, Cc1ccccc1OCC(O)Cn1c(N2CCN(c3ccccc3)CC2)nc2c1c(=O)[nH]c(=O)n2C (stereo not given) -3.2e-05, CCCOc1ccc(Cc2nn[nH]n2)cc1 -5.5e-05, CC1CN(C2CCN(C(=O)c3ccccc3Cl)CC2)CC(C)O1 (stereo not given) -1.1e-05, CCOc1nnnc2c1sc1nc(N3CCOCC3)c3c(c12)CC(C)(C)OC3 1.4e-05, CCN(CC)CCNc1nc2c(c(=O)[nH]c(=O)n2C)n1CCOc1ccccc1 -4.4e-05, NC(=O)CSc1c[nH]c2ccccc12 -4.9e-05, C=CCn1c(-c2ccccc2)n[nH]c1=S -0.000177, CN1C(=O)N(c2ccccc2)C(Nc2nncs2)C1(C)C (stereo not given) -2.5e-05, COc1ccc(/C=N/n2cncn2)cc1CSc1ccccn1 9e-06, COc1cc([C@@H]2[C@H]3CNCC=C3C(C#N)=C(N)C2(C#N)C#N)ccc1OC(C)C 7.5e-06, Nc1nnc(Cc2ccc(Cl)c(Cl)c2)s1 -3.6e-05, CCCOc1ccc(/C(O)=C2/C(=O)C(=O)N(CCN3CCOCC3)C2c2ccccc2)cc1 (stereo not given) -6.6e-05, CC(C)C1Cc2c(C#N)c(N)n(C)c(=S)c2CO1 (stereo not given) -4e-05, CNC(=O)C1CC(=O)N(Cc2ccccc2)C(=Nc2ccc(OC)cc2)S1 (stereo not given) -4.1e-05, CCCOc1ccc(C2NC(=O)NC2=O)cc1 (stereo not given) -7.1e-05, COC(=O)c1[nH]c2cc(OC)ccc2c1NC(=O)CCN1CCCC(C)(C)C1 -0.00014, Cc1cc(OCCN2CCOCC2)nc2ccccc12 -9.4e-05, CC(C)Nc1nc(NC(C)C)nc(N(C)n2cnnc2)n1 -0.000155, COc1ccc(OC)c(C(O)c2coc3ccc(O)c(CN4CCOCC4)c23)c1 (stereo not given) -6.9e-05, Cc1c([C@H]2[C@@H](CC#N)C2(C)C)c2ccccc2n1C -9.2e-05, CC1=C(C(=O)Nc2ccccc2)C(c2ccncc2)C(C#N)=C(SCC(=O)NC(C)C)N1 (stereo not given) 3.2e-06, CCCCCc1ccc(-c2ccc(=O)[nH]n2)cc1 -2.1e-05, O=C(C1=C(O)C(=O)N(CCN2CCOCC2)C1c1cccnc1)c1cc2ccccc2o1 (stereo not given) -6.5e-05, CCCCNC(=O)c1cc2n(n1)C(C(F)(F)F)CC(c1ccccc1)N2 (stereo not given) -5.9e-05, CCCC1C2C(=O)N(c3ccccc3OC)C(=O)C2ON1c1ccccc1 (stereo not given) -2.6e-05, CCOC(=O)C1=C(C)NC(=O)NC1c1ccc2c(c1)OCO2 (stereo not given) -7.4e-05, O=C(c1cccc(Cl)c1)N1CCN(C(=O)c2ccccc2F)CC1 -1.8e-06, Cc1noc(NS(=O)(=O)c2ccc(NC(=O)COc3ccccc3)cc2)c1C -3.7e-05, Cc1nc(NCCN)c(C#N)c2c1COC(C)(C)C2 -1.4e-06, Cn1c(=NCC(O)COc2ccccc2)sc2ccccc21 (stereo not given) -3.8e-05, COc1ccc(-c2nn3c(C4CCCCC4)nnc3s2)cc1OC -0.000143
